Measurements from PubChem BioAssay (Tox21).
Several values for one entry are separate records, joined by “and”; a condition that tells them apart may be missing. Identical values can stand only once. Records with an inconclusive call do not appear. A call without a number means that no potency is given here. Activity calls are given as the source filed them. Unless noted, calls follow the shape of the dose curve; as a rule, active = well fitted curve in the direction sought with a large enough effect in the repeat runs; inconclusive = weak or mixed curves; inactive = no such curve, though single readings can be large; an effect the other way counts as inactive or inconclusive.

Key:
[1] = qHTS assay to identify aromatase inhibitors - cell viability counter screen (AID 743084);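 also: cells stimulated with testosterone during compound exposure; nearly all actives have a fitted effect of over 55% in size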; also: potency is read from the fitted curve at half-maximal effect
[2] = target: Aryl hydrocarbon receptor (Homo sapiens) (UniProt P35869); assay: qHTS assay to identify small molecule that activate the aryl hydrocarbon receptor (AhR) signaling pathway (AID 743085); also: nearly all actives have a fitted effect of over 15% in size; also: potency is read from the fitted curve at half-maximal effect;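 as to activation: HG2L7.5c1 human HepG2 liver cells with stably integrated DRE-driven firefly reporter; series mostly up to about 70 µM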
Method in brief: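 Cell line HG2L7.5c1 (human hepatoma, 20× DRE-luc). Plated, 5 h 37C, compound/DMSO added, 24 h 37C. CellTiter-Fluor 30 min 37C → fluorescence; then ONE-Glo 30 min RT → luminescence.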

[3] = qHTS assay to identify small molecule that activate the aryl hydrocarbon receptor (AhR) signaling pathway - cell viability counter screen (AID 743086); also: nearly all actives have a fitted effect of over 45% in size; also: potency is read from the fitted curve at half-maximal effect
Method in brief: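 HepG2-AhR-luc (HG2L7.5c1) cells, 4000/well, were preincubated 5 h at 37C, exposed to compound in qHTS format for 24 hr at 37C, then given CellTiter-Fluor for 30 min; viability was read as fluorescence in the reporter wells.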

[4] = qHTS assay for small molecule agonists of the antioxidant response element (ARE) signaling pathway - cell viability counter screen (AID 743203; calls by dose curve; also: nearly all actives have a fitted effect of over 55% in size; also: potency is read from the fitted curve at half-maximal effect)
Method in brief: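 Viability counter screen: stably transfected ARE-bla HepG2 line, 16 hrs compound exposure at 37C/5% CO2, ATP-based CellTiter-Glo luminescence measured in the reporter wells.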

[5] = qHTS assay for small molecule activators of the heat shock response signaling pathway - cell viability counter screen (AID 743209); also: nearly all actives have a fitted effect of over 50% in size; also: potency is read from the fitted curve at half-maximal effect
Method in brief: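 Viability of HSE-bla HeLa cells is measured with CellTiter-Glo in the wells already used for the reporter read. Compound exposure lasts 5 h at 37 C, and luminescence is read after 30 min at room temperature.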

[6] = qHTS assay for small molecule activators of the heat shock response signaling pathway (AID 743210; active = well fitted activation curve with a large enough effect in the signal ratio in the repeat runs, with a control signal flat, not every such curve was filed as active; the % refers to the signal ratio; also: series mostly up to about 63 µM)
Method in brief: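 Heat shock element–beta-lactamase HeLa reporter cells; qHTS with compounds for 5 h at 37 C; detection by FRET substrate fluorescence after 2.5 h at RT.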

[7] = qHTS assay to identify small molecule agonists of the peroxisome proliferator-activated receptor delta (PPARd) signaling pathway - cell viability counter screen (AID 743211); also: nearly all actives have a fitted effect of over 55% in size; also: potency is read from the fitted curve at half-maximal effect
Method in brief: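 HEK293H PPARd-bla, 3000 cells/well; 5 h preincubation 37C/5% CO2; cpd in DMSO, 17 h 37C; B/G FRET substrate 2 h RT; CellTiter-Glo 30 min RT, luminescence.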

[8] = target: Peroxisome proliferator-activated receptor delta (Homo sapiens) (UniProt Q03181); assay: qHTS assay to identify small molecule agonists of the peroxisome proliferator-activated receptor delta (PPARd) signaling pathway (AID 743212; calls by dose curve;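 also: HEK293H cells with PPARd UAS beta-lactamase reporter GeneBLAzer system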)
Method in brief: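 Beta-lactamase reporter read by fluorescence (LiveBLAzer B/G FRET, 2 h, room temperature). Test agents, in DMSO, incubated at 37 C with PPARd-bla HEK293H cells.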

[9] = target: Peroxisome proliferator-activated receptor delta (Homo sapiens) (UniProt Q03181); assay: qHTS assay to identify small molecule antagonists of the peroxisome proliferator-activated receptor delta (PPARd) signaling pathway (AID 743215; active = well fitted inhibition curve with a large enough effect in the signal ratio in the repeat runs, not every such curve was filed as active; the % refers to the signal ratio;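 also: cells stimulated with agonist L165041 at 300 nM final during compound exposure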; also: potency is read from the fitted curve at half-maximal effect)
Method in brief: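 Plated HEK293H PPARd-bla cells rested 5 h at 37 C and 5% CO2. Compound, then agonist L165041 at 300 nM final, was added; 17 h at 37 C followed. Substrate loading, 2 h room temperature, fluorescence measured.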

[10] = qHTS assay to identify small molecule agonists of the farnesoid-X-receptor (FXR) signaling pathway - cell viability counter screen (AID 743218); also: nearly all actives have a fitted effect of over 45% in size; also: potency is read from the fitted curve at half-maximal effect
Method in brief: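 Viability of FXR-bla HEK 293T cells is measured by ATP-based CellTiter-Glo luminescence following 16 h compound treatment at 37 C and a prior 2 h room-temperature beta-lactamase substrate step.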

[11] = qHTS assay to identify small molecule antagonists of the farnesoid-X-receptor (FXR) signaling pathway - cell viability counter screen (AID 743221; active = well fitted cell-killing curve with a large enough effect in the repeat runs, not every such curve was filed as active; also: nearly all actives have a fitted effect of over 50% in size; also: potency is read from the fitted curve at half-maximal effect)
Method in brief: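 Luminescence from CellTiter-Glo measures cytotoxicity in GeneBLAzer FXR-UAS-bla HEK 293T cells. Cells were exposed to compounds with 50 uM chenodeoxycholic acid (final) for 16 h at 37 C, in wells also used for the reporter readout.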

[12] = target: Vitamin D3 receptor (Homo sapiens) (UniProt P11473); assay: qHTS assay to identify small molecule agonists of the vitamin D receptor (VDR) signaling pathway (AID 743222; calls by dose curve)
Method in brief: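 Fluorescence from cleaved LiveBLAzer B/G FRET substrate served as readout. VDR-bla cells had been treated 16 h at 37C with test compounds in DMSO, following a 4 h settling period, and substrate was loaded for 2 h at RT.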

[13] = target: Vitamin D3 receptor (Homo sapiens) (UniProt P11473); assay: qHTS assay to identify small molecule antagonists of the vitamin D receptor (VDR) signaling pathway (AID 743223; active = well fitted inhibition curve with a large enough effect in the signal ratio in the repeat runs, not every such curve was filed as active; the % refers to the signal ratio; also: potency is read from the fitted curve at half-maximal effect)
Method in brief: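 Antagonist mode uses 1alpha,25-dihydroxyvitamin D3 at 3 nM final as stimulus. VDR-bla cells receive compounds in DMSO, incubate 16 h at 37C, then a beta-lactamase FRET substrate for 2 h at room temperature before fluorescence measurement.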

[14] = qHTS assay to identify small molecule antagonists of the peroxisome proliferator-activated receptor gamma (PPARg) signaling pathway - cell viability counter screen (AID 743194); also: nearly all actives have a fitted effect of over 55% in size; also: potency is read from the fitted curve at half-maximal effect
Method in brief: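 PPARg-UAS-bla HEK293H cells were plated, rested 5 h at 37 C, then treated with compounds plus rosiglitazone (50 nM final) for 17 h at 37 C; viability was then read by CellTiter-Glo luminescence after 30 min at room temperature.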

[15] = qHTS assay to identify small molecule antagonists of the peroxisome proliferator-activated receptor delta (PPARd) signaling pathway - cell viability counter screen (AID 743213); also: nearly all actives have a fitted effect of over 50% in size; also: potency is read from the fitted curve at half-maximal effect
Method in brief: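 In this counter screen, HEK293H cells carrying a UAS-beta-lactamase reporter are co-treated with test compounds and 300 nM L165041 (final) for 17 h at 37 C; cell viability is quantified by CellTiter-Glo luminescence.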

[16] = target: Bile acid receptor (Homo sapiens) (UniProt Q96RI1); assay: qHTS assay to identify small molecule agonists of the farnesoid-X-receptor (FXR) signaling pathway (AID 743220; active = well fitted activation curve with a large enough effect in the signal ratio in the repeat runs, not every such curve was filed as active; the % refers to the signal ratio)
Method in brief: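 FXR-UAS-bla HEK 293T cells carrying a UAS-driven beta-lactamase reporter were plated for 5 h at 37C/5% CO2, then exposed to DMSO-dissolved Tox21 10K compounds for 16 h at 37C. A LiveBLAzer B/G FRET substrate was loaded for 2 h at room temperature before fluorescence reading.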

[17] = target: Bile acid receptor (Homo sapiens) (UniProt Q96RI1); assay: qHTS assay to identify small molecule antagonists of the farnesoid-X-receptor (FXR) signaling pathway (AID 743217; active = well fitted inhibition curve with a large enough effect in the signal ratio in the repeat runs, not every such curve was filed as active; the % refers to the signal ratio; also: potency is read from the fitted curve at half-maximal effect)
Method in brief: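 Screen of the Tox21 10K library in quantitative HTS format using FXR-UAS-bla HEK 293T reporter cells. Agonist chenodeoxycholic acid, 50 uM final, added with compounds; 16 h incubation at 37 °C; beta-lactamase FRET fluorescence measured.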

Chain of Bile acid receptor (Homo sapiens) (Q96RI1 whole entry, looked up): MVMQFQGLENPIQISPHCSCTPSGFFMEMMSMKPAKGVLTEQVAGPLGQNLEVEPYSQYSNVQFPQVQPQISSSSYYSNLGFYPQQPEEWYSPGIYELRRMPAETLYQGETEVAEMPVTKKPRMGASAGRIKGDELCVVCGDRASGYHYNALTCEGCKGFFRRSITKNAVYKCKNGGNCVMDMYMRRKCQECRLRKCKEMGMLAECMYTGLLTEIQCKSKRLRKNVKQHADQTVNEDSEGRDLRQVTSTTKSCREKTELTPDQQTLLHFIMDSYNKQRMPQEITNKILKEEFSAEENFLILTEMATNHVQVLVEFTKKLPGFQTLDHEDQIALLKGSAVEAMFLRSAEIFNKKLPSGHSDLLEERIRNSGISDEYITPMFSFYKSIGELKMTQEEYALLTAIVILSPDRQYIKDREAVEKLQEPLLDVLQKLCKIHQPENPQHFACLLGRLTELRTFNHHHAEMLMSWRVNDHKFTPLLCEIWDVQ
Chain of Peroxisome proliferator-activated receptor delta (Homo sapiens) (Q03181 whole entry, looked up): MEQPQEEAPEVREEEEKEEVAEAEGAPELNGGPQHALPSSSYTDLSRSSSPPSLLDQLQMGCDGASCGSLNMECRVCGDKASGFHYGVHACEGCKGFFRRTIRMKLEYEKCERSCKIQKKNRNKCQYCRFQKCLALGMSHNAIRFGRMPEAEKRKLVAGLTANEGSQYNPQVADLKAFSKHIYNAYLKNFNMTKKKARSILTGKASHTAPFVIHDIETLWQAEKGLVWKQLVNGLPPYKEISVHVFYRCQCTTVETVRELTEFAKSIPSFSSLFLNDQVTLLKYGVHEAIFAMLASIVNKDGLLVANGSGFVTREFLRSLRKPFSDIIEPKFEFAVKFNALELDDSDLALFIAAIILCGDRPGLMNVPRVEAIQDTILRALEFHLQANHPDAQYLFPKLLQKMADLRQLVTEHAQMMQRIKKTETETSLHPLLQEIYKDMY
Chain of Vitamin D3 receptor (Homo sapiens) (P11473 whole entry, looked up): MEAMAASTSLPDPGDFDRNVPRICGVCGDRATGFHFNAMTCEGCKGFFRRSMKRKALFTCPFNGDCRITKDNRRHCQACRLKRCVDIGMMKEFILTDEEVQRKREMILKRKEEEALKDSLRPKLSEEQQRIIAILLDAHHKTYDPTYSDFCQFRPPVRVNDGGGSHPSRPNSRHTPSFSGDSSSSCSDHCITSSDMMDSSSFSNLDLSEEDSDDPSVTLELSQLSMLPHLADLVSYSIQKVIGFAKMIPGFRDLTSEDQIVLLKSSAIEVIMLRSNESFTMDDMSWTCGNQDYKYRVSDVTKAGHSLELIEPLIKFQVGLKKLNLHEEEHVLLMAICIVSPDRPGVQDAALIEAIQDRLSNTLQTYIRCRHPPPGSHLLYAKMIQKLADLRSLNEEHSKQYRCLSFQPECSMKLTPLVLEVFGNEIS
Chain of Aryl hydrocarbon receptor (Homo sapiens) (P35869 whole entry, looked up): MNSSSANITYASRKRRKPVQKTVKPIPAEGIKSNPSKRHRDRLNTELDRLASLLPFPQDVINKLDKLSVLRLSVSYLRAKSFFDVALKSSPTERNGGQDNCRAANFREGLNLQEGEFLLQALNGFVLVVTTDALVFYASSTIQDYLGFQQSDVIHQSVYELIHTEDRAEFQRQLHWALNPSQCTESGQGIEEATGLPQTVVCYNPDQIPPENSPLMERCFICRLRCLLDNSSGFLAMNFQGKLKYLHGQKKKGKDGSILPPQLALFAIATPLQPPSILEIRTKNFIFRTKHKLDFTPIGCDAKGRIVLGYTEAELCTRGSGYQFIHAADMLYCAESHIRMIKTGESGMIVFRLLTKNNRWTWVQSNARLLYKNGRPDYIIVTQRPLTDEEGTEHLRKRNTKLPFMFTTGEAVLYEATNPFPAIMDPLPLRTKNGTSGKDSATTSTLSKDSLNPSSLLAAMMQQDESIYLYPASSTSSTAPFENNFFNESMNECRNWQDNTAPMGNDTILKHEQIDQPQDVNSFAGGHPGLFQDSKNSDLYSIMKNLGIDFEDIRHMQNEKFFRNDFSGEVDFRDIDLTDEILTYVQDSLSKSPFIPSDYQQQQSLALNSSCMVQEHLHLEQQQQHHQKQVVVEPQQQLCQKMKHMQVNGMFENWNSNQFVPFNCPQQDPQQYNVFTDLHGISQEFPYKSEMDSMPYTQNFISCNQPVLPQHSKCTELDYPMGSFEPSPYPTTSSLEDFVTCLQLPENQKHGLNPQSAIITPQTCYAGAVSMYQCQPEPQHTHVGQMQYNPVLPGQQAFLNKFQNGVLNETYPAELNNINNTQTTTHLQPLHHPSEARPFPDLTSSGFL

Structure (SMILES)	Potency [1]	Potency [2]	Potency [3]	Potency [4]	Potency [5]	Potency [6]	Potency [7]	outcome [8]	Potency [9]	Potency [10]	Potency [11]	Potency [12]	Potency [13]	Potency [14]	Potency [15]	Potency [16]	Potency [17]
CCCCCCCCCCCCCCNCCO	inactive	10.6 µM (active)	inactive	26.6 µM (active)	inactive	inactive	inactive	inactive	inactive	inactive	inactive	inactive	inactive				
CCCCCCCCCCCCCOP(=O)(O)O	inactive	inactive	inactive	43.3 µM (active)	34.7 µM (active)			inactive	inactive	inactive	inactive	inactive		43.6 µM (active)			
CCCCC(CC)COC(=O)c1ccc(O)cc1 (configuration not stated)	27.2 µM (active)	inactive	inactive	inactive	24.5 µM (active)		38.8 µM (active)	inactive			48.8 µM (active)	inactive			34.5 µM (active) and 38.9 µM (active)	inactive	
CCCCOC(=O)C(C)CC (configuration not stated)	inactive	inactive		inactive						inactive			inactive	inactive	49 µM (active)		
Cc1nc(Nc2ncc(C(=O)Nc3c(C)cccc3Cl)s2)cc(N2CCN(CCO)CC2)n1	inactive	1.19 µM (active)	9.44 µM (active)		inactive	inactive		inactive	0.473 µM (active)					inactive		inactive	
CC(=O)Nc1ccc(O)cc1	inactive	inactive	inactive		inactive		inactive			inactive	inactive			inactive	inactive		
NC(=O)c1nc(-c2cccc(-c3cc(F)ccc3OCC(F)(F)C(F)(F)F)c2)n[nH]1	43.3 µM (active)	inactive							54.9 µM (active)			inactive				inactive	
CCCCCCCCCCCCOC(=O)c1cc(O)c(O)c(O)c1	30.5 µM (active) and 61.1 µM (active)	inactive	inactive	68.3 µM (active) and 61.1 µM (active)	13.7 µM (active) and 49 µM (active)		34.5 µM (active) and 43.6 µM (active)			43.5 µM (active)	38.7 µM (active) and 19.5 µM (active)						54.9 µM (active)
Cc1cc2c(C(C)C)c(O)c(O)c(C=O)c2c(O)c1-c1c(C)cc2c(C(C)C)c(O)c(O)c(C=O)c2c1O	26.6 µM (active)	inactive		8.41 µM (active)	13.3 µM (active)		9.44 µM (active)		18.8 µM (active)	10.6 µM (active)	16.8 µM (active)			8.41 µM (active)	11.9 µM (active)		
CC(=O)OC(OC(C)=O)c1ccc([N+](=O)[O-])o1	13.9 µM (active)	inactive		62.2 µM (active)	19.8 µM (active)		49.8 µM (active)							49.8 µM (active)			
CCCCCCCCCCCCCC[n+]1ccccc1	54.5 µM (active)	inactive	54.5 µM (active)	27.3 µM (active)	30.9 µM (active)						54.9 µM (active)		43.6 µM (active)		24.5 µM (active)		
O=C(O)CCn1c2c(c3ccccc31)C[C@H](NS(=O)(=O)c1ccc(F)cc1)CC2	inactive	inactive	inactive		inactive		inactive			inactive	inactive			inactive	inactive		
